Test results reported in PubChem BioAssay AID602123 (The Scripps Research Institute Molecular Screening Center, 2011).
Screen size: about 360,000 compounds; about 1,500 (0.42%) were called active. Cut-off read from the data, not from the text of the source: active = inhibition above about 13% (passing the limit was not always enough); inactive = the rest. This excerpt belongs to a sample that is enriched for actives.

The compounds below were run against Lon protease (Escherichia coli (strain K12)) (UniProt P0A9M0) (assay: E. coli eLon protease inhibition – biochemical, fluorescence polarization, primary screen (AID 602123;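 note: 0% = enzyme with probe and DMSO and 100% = no enzyme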)). Conditions: purified E. coli Lon protease, at 7.94 µM, stronger effect = higher value.
Chain of Lon protease (Escherichia coli (strain K12)) (P0A9M0 whole entry, looked up): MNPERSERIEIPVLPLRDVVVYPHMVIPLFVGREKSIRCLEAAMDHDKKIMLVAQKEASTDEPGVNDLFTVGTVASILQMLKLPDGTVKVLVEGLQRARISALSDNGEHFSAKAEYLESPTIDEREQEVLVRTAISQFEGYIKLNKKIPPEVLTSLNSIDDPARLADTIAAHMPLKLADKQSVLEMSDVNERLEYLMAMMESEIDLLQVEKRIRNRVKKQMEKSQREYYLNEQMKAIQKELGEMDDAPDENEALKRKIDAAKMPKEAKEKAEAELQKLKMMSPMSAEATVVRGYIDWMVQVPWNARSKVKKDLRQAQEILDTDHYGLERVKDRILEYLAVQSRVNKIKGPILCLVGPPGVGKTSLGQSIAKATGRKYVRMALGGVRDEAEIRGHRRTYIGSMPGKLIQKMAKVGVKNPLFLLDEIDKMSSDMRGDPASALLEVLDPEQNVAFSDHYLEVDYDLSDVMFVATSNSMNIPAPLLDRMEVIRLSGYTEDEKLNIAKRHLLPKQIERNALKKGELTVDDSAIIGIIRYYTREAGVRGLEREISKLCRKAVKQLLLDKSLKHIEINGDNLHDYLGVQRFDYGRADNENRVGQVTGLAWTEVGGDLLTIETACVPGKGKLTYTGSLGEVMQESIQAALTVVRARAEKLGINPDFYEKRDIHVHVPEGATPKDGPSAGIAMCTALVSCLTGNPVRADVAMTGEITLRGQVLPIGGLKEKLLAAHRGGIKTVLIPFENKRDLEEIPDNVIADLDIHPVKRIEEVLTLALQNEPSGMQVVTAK
In the case of `Cc1ccc(-n2c(=O)c(C#N)cc3c(=O)n4ccccc4nc32)cc1C`, the inhibition was -8.16% (inactive). With `CCS(=O)(=O)n1nc(-c2ccccc2)nc1SCc1ccccc1` the inhibition was 0.39% (inactive). For `COc1cccc2sc(N(CCCN(C)C)C(=O)CCS(=O)(=O)c3ccccc3)nc12`, the inhibition was 22.5% (active). With `O=C(COC(=O)CNC(=O)C1CCCCC1)Nc1cccc(F)c1` the inhibition was -17.9% (inactive). In the case of `CCN(CC)C(=O)CSc1nnc(-c2cnccn2)n1-c1ccc(C)cc1`, the inhibition was -8.84% (inactive). For `Cc1nn(CC(=O)Nc2ccc(C#N)cc2)c(C)c1[N+](=O)[O-]`, the inhibition was -15.5% (inactive). For `CCN(CCNC(=O)C1=C(C)C(=O)OC12CCC(C)CC2)c1ccccc1` (configuration not stated), the inhibition was 2.56% (inactive). In the case of `CCCS(=O)(=O)N1CCC(C(=O)NCCCN(C)Cc2ccccc2)CC1`, the inhibition was -3.31% (inactive). For `CCCCCCCCOC1OC(CO)C(O)C(O)C1NC(C)=O` (configuration not stated), the inhibition was 5.86% (inactive). In the case of `O=c1c2ccccc2nc2n1C(CSCc1cccc(C(F)(F)F)c1)CS2` (configuration not stated), the inhibition was -0.91% (inactive). With `Cc1cccn2c(=O)c3cc(C#N)c(=O)n(CCCN4CCOCC4)c3nc12` the inhibition was -13.8% (inactive). `CCCCCc1ccc(-c2ccc(C(=O)O)cc2)nc1` was tested, and the inhibition was -2.2% (inactive). With `Cc1ccn2cc(-c3nonc3C)cc2c1` the inhibition was 25.1% (active). With `COc1cccc(NC(=O)N2C3CCCC2CC(NC(C)=O)C3)c1` (configuration not stated) the inhibition was -2.6% (inactive). In the case of `COc1ccc(C)cc1S(=O)(=O)Nc1cc2c3c(c1)CCC(=O)N3CCC2`, the inhibition was 0.26% (inactive). For `COc1ccc(CC(=O)Nc2ccc(-c3nnc(-c4ccccc4)o3)cc2)cc1`, the inhibition was 27.1% (active). With `COc1ccc(-c2onc3ccc(C(C)=O)cc23)cc1` the inhibition was 97% (active). In the case of `CC(C)NC(=O)Nc1cccc2c1O[C@@H](CN(C)S(=O)(=O)c1ccc(F)cc1)[C@@H](C)CN([C@H](C)CO)C2=O`, the inhibition was -17.1% (inactive). In the case of `CC(=O)Nc1ccc(NC(=S)NC(=O)c2ccc([N+](=O)[O-])c(C)c2)cc1`, the inhibition was -3.89% (inactive). In the case of `CCOCCN(C=O)c1cccc(OC)c1`, the inhibition was 32.6% (active). With `C[C@H]1CN([C@@H](C)CO)C(=O)CCCn2cc(nn2)CO[C@@H]1CN(C)S(=O)(=O)c1ccc(-n2cccn2)cc1` the inhibition was 7.06% (inactive). `O=C(OCc1cn([C@H]2C[C@H](c3ccccc3)N(C(=O)c3cccs3)C[C@@H]2O)nn1)c1ccccc1` was tested, and the inhibition was 2.92% (inactive). In the case of `CC1(C)OC(=O)C(=CNC(CO)C(=O)O)C(=O)O1` (configuration not stated), the inhibition was 17.8% (active). With `COC(=O)c1cccc(C(=O)N2CCC(CCC(=O)NCc3ccc(F)cc3)CC2)c1` the inhibition was -6.42% (inactive). For `O=C(CNC(=O)c1ccccc1F)OCC(=O)c1c[nH]c2ccccc12`, the inhibition was -11.7% (inactive). In the case of `Cc1ccc(C(=O)OCC(=O)NCc2cc(C)c(O)c(C)c2)cc1S(=O)(=O)N1CCCCC1`, the inhibition was -7.17% (inactive). With `CCOC(=O)C(=CNNc1ccsc1C(=O)OC)C(=O)OCC` the inhibition was -2.58% (inactive). In the case of `COc1cc(OC)c2ccc(=O)oc2c1C(CCN1CCN(c2ccccc2)CC1)c1ccc2c(c1)OCO2` (configuration not stated), the inhibition was -2.01% (inactive). `COc1ccc(NC(=O)CC2C(=O)OCC3CCCCN32)cc1Cl` (configuration not stated) was tested, and the inhibition was 1.67% (inactive). For `Oc1ccc(N=Cc2sc3ccccc3c2Cl)cc1`, the inhibition was 32.3% (active). With `CSc1ccc(C(=O)C2CCCN(C(=O)c3ccc(C)nc3)C2)cc1` (configuration not stated) the inhibition was -8.1% (inactive). In the case of `COC(=O)c1sccc1-n1cccc1C(=O)C(=O)N1CCCCC1`, the inhibition was -3.71% (inactive). `OCCC1CN(Cc2cccc(O)c2)CCN1CCc1ccccc1` (configuration not stated) was tested, and the inhibition was -2.49% (inactive). With `Cc1ccccc1Nc1nc(N)nc(CSc2nnc3ccccn23)n1` the inhibition was 7.49% (inactive). For `COCCOC(=O)c1sc(=S)n(CCOC)c1N`, the inhibition was 18.6% (active). `CC(C)Oc1ccccc1C(=O)NC(CO)C(=O)O` (configuration not stated) was tested, and the inhibition was -0.19% (inactive). For `CCn1c(=S)[nH]c2cc(S(=O)(=O)N3CCOCC3)ccc21`, the inhibition was 3.25% (inactive). `CCN(CC)CCCNC(=O)c1cn(C)c2ccc(S(=O)(=O)N(C)C3CCCCC3)cc2c1=O` was tested, and the inhibition was 21.3% (active). `Cc1ccc(SCC(=O)Nc2nncs2)cc1` was tested, and the inhibition was 6.67% (inactive). `C=CCn1c(=S)sc2c(=O)[nH]c(C)nc21` was tested, and the inhibition was 5.17% (inactive). With `O=C(COC(=O)CNS(=O)(=O)c1ccccc1)NC12CC3CC(CC(C3)C1)C2` the inhibition was -4.78% (inactive). `C=CCN1CCN(C(=O)CCCc2ccccc2)CC1` was tested, and the inhibition was -7.13% (inactive). `CCOC(=O)C1CCN(Cc2c(C(=O)N3CCOCC3)nc3c(C)cccn23)CC1` was tested, and the inhibition was -0.49% (inactive). `O=C(Nc1ccn(Cc2ccccc2)n1)c1n[nH]c([N+](=O)[O-])c1Cl` was tested, and the inhibition was 1.99% (inactive). In the case of `CCN1C(=O)[C@H]2[C@@H](c3ccc(-c4ccc(OC)cc4)cc3)N[C@@](Cc3ccccc3)(C(=O)OC)[C@H]2C1=O`, the inhibition was -4.73% (inactive). In the case of `CCCCOP(=O)(c1ccc(N(C)C)cc1)C(O)c1cc(OC)ccc1OC` (configuration not stated), the inhibition was 9.34% (inactive). In the case of `COc1ccc(/C=C/CN2CCCC(C(=O)c3cc(F)ccc3F)C2)cc1` (configuration not stated), the inhibition was -0.58% (inactive). For `CCOC(=O)[C@]12CCCC=C1N(Cc1ccc3c(c1)OCO3)C(=O)[C@H](CC(=O)NCc1cccs1)C2`, the inhibition was 5.92% (inactive). With `O=C(OCCOc1ccccc1Cl)c1cc(S(=O)(=O)N2CCCCC2)ccc1N1CCOCC1` the inhibition was -5.06% (inactive). `CCNc1nc(N)nc(-c2cc(Cl)ccc2OC)n1` was tested, and the inhibition was -13.4% (inactive). With `Oc1ccc(N2CCN(C(=S)NCc3ccccc3)CC2)cc1` the inhibition was 4.95% (inactive). `O=C(OC1CCOC1=O)c1ccc(-c2nc3ccccc3s2)s1` (configuration not stated) was tested, and the inhibition was -3.38% (inactive). `CC1(C)OC(=O)C(=CSc2ccc(C(C)(C)C)cc2)C(=O)O1` was tested, and the inhibition was -7.26% (inactive). In the case of `COc1ccc(NCc2nnc(SCc3ccccc3)n2-c2ccc(OC)cc2)cc1`, the inhibition was -3.02% (inactive). `COc1ccccc1Oc1ccc(N2CC(C(=O)OCC(=O)c3ccc(F)cc3)CC2=O)cc1` (configuration not stated) was tested, and the inhibition was 2.52% (inactive). For `O=C(C1CC(=O)N(c2ccc(Br)cc2)C1)N1CCCC1` (configuration not stated), the inhibition was -8.68% (inactive). `CC(C)(C)OC(=O)N1CCC(C(=O)NNC(=O)c2ccc(Cl)cc2Cl)CC1` was tested, and the inhibition was -1.59% (inactive). With `Cc1ccc(N(C(=O)c2sc(C)nc2C)C(C(=O)NC(C)(C)C)c2ccncc2)cc1` (configuration not stated) the inhibition was 2.66% (inactive). With `COC(=O)[C@]12CCCCC=C1N(CCC1=CCCCC1)C(=O)[C@H](CC(=O)NCC1CCCCC1)C2` the inhibition was -2.93% (inactive). `COc1cccc(NC(=O)C2CCCN(c3ncnc4c3nc3n4CCCCC3)C2)c1` (configuration not stated) was tested, and the inhibition was -9.74% (inactive). `COc1ccc(Nc2ccc([N+](=O)[O-])cn2)cn1` was tested, and the inhibition was 20.9% (active). `O=C(C1=C(O)C(=O)N(c2ncccn2)C1c1cccs1)c1ccco1` (configuration not stated) was tested, and the inhibition was 44.3% (active). In the case of `CCN1CCN(C(=O)CN(C)S(=O)(=O)c2ccc3ccccc3c2)CC1`, the inhibition was -4.47% (inactive). With `COc1ccc(NC(=O)CSc2nnc(Cc3ccccc3)c(=O)n2N)cc1` the inhibition was 1.33% (inactive). With `COc1ccc(Nc2nc(-c3cccnc3)nc3ccccc23)cn1` the inhibition was 51.2% (active). For `Cc1cc(OCC(=O)N(C)c2c(N)n(Cc3ccccc3)c(=O)[nH]c2=O)c(C(C)C)cc1Cl`, the inhibition was -1.64% (inactive). For `Cc1ccc(S(=O)(=O)CCC(=O)OCc2ccccc2)cc1`, the inhibition was 15.9% (active). With `COc1ccc(C(=O)CCc2ccccc2O)c(OC)c1` the inhibition was -6.58% (inactive). In the case of `Nc1cc(=O)n(Cc2ccccc2)c(=O)n1Cc1ccccc1`, the inhibition was -0.35% (inactive). `CCCn1c(SCC(=O)c2ccc3c(c2)OCCO3)nnc1C(C)C` was tested, and the inhibition was 3.55% (inactive). `CCCCn1c(=S)[nH]c2cc(S(=O)(=O)N3CCCCC3)ccc21` was tested, and the inhibition was -10.8% (inactive). In the case of `COc1ccc(C2=CC(c3cccc(OC)c3)n3nnnc3N2)cc1` (configuration not stated), the inhibition was 16.1% (active). With `O=S(=O)(N1CCOCC1)N1CCN(c2ccccc2F)CC1` the inhibition was 3.92% (inactive). For `COc1ccccc1C(=O)NCCC(=O)NC(C)CCc1ccccc1` (configuration not stated), the inhibition was 2.26% (inactive). For `COC(=O)CSc1ccc2nnc(CCNS(=O)(=O)c3ccc(C)cc3)n2n1`, the inhibition was -1.61% (inactive). With `Cc1[nH]c2ccccc2c1CCN(Cc1cccs1)C(=S)NC(C)(C)C` the inhibition was -6.78% (inactive). With `NC1=C([N+](=O)[O-])C(c2ccccc2)C2=C(CCCC2=O)O1` (configuration not stated) the inhibition was -4.86% (inactive). For `Cc1ccc2nc3c(cc(C(=O)NCCc4ccccc4)c(=N)n3CC3CCCO3)c(=O)n2c1` (configuration not stated), the inhibition was 18.8% (active). `O=C(N/N=C1\CCSC1)c1cc(Cl)ccc1O` was tested, and the inhibition was -2.2% (inactive). `O=C(COC(=O)CCc1c[nH]c(=O)[nH]1)Nc1ccccc1Cl` was tested, and the inhibition was 25.7% (active). With `CCCN(CCC)C(=O)C1c2ccccc2Oc2ccccc21` the inhibition was 151% (active). `O=C(Nc1cccc2ccccc12)c1[nH]c(-c2ccccc2)c2c1C(=O)N(C1CC1)C2=O` was tested, and the inhibition was -8.53% (inactive). With `CCCN1C(=O)C(NC(C)=O)c2cc(OC)ccc21` (configuration not stated) the inhibition was 16.3% (active). For `COc1ccc(CCNC(=O)Nc2ccc3c(c2)c(=O)n(C)n3C)cc1OC`, the inhibition was 7.25% (inactive). With `CC#CC[N+](C)(C)CCCCCC` the inhibition was 11.3% (inactive). `CCS(=O)(=O)N1CCCC(C(=O)NCCCN(C)Cc2ccccc2)C1` (configuration not stated) was tested, and the inhibition was 0.57% (inactive). For `COc1ccc(C2C3=C(OC(C)=O)c4ccccc4C3=Nc3c2c(=O)n(C)c(=O)n3C)cc1` (configuration not stated), the inhibition was -3.27% (inactive). In the case of `Cc1ccc(NC(=O)Cc2nnc(SCC(=O)Nc3nncs3)n2C)cc1`, the inhibition was 45.4% (active). For `Cn1cc(CCC(=O)NC2CC2)c2ccccc21`, the inhibition was 0.25% (inactive). With `COC(=O)c1ccccc1N=NNc1ccc([N+](=O)[O-])cc1` the inhibition was -9.1% (inactive). For `CN1CCN(S(=O)(=O)c2ccc(N3CCN(S(=O)(=O)c4cccs4)CC3)nc2)CC1`, the inhibition was -1.23% (inactive). With `COc1cc(C(=O)Nc2ncccc2C)ccc1OCC(=O)N1CCOCC1` the inhibition was -2.64% (inactive).
